# The list is not random: actives were taken first. Their share in the collection is about 19%.
# TDP1 cell noCPT – qHTS for Inhibitors of human tyrosyl-DNA phosphodiesterase 1 (TDP1): qHTS in cells in absence of CPT | DT40 Tdp1-/- hTDP1 cells, no CPT, ATP luminescence, 48 h | Potency, µM (series often up to 46.2 µM), without a hit: at the highest dose activity change, negative = growth inhibition, hits mostly inhibitors | 420,000 compounds, 15% hits | AID 686978, 2013; further: potency means the concentration at half of the fitted maximal effect; nearly all actives have a fitted effect of over 55% in size
#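 Seeded 400 DT40-hTDP1 cells/well (vehicle DMSO, no 20 nM CPT); pinned compounds; ≥48 hr at 37 °C; CellTiter-Glo luminescence as viability measure.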
# TDP1 block – qHTS Assay for Inhibitors of Tyrosyl-DNA Phosphodiesterase (TDP1) | 350,000 compounds, 0.28% hits | recombinant TDP1, AlphaScreen DNA substrate cleavage | Potency, µM (series often up to 130 µM), inactives show at the highest dose activity change, negative = inhibition, actives largely listed as inhibitors | AID 485290, 2010; further: potency means the concentration at half of the fitted maximal effect; nearly all actives have a fitted effect of over 40% in size
# Target sequence (Q9NUW8 whole entry, looked up): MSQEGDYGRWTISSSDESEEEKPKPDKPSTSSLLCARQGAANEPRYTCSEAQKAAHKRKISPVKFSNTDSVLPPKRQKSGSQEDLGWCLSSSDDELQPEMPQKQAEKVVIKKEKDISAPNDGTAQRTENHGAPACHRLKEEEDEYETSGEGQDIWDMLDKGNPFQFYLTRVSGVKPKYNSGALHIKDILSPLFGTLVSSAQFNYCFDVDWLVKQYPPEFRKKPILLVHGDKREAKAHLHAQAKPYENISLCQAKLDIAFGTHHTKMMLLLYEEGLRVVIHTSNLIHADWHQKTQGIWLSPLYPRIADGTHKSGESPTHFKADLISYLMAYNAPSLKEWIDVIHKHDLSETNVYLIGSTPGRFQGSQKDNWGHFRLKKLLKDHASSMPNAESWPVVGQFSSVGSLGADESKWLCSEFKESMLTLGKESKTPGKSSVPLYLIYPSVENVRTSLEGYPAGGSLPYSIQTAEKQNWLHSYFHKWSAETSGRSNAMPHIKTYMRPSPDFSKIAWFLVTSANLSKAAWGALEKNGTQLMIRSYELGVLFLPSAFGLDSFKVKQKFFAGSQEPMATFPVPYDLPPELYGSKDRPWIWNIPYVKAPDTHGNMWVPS
#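 Signal: AlphaScreen proximity between streptavidin donor and anti-FITC acceptor beads on intact substrate. Reaction: Tdp1 1 nM, substrate 15 nM final, 5 min RT after 15 min compound preincubation.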
# ELG1 repair inh – qHTS screen for small molecules that inhibit ELG1-dependent DNA repair in human embryonic kidney (HEK293T) cells expressing luciferase-tagged ELG1 | HEK293T ELG1-luciferase reporter, luminescence, 16 h; DNA damage induced by 5-fluorouridine | Potency, µM (titrated, usually from 46.1 µM), without a hit: at the highest dose activity change, negative = inhibition, actives largely listed as inhibitors | 330,000 compounds, 2.3% hits | AID 504467, 2011; further: potency means the concentration at half of the fitted maximal effect; nearly all actives have a fitted effect of over 55% in size
#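 Luminescence from the luciferase reporter, measured 30 min after ONE-Glo reagent at room temperature, was the read-out. Beforehand, 2,000 cells per well were exposed for 16 hr at 37 °C to 5-fluorouridine together with compound or vehicle.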
# DT40 TDP1 CPT – qHTS for Inhibitors of human tyrosyl-DNA phosphodiesterase 1 (TDP1): qHTS in cells in presence of CPT. chicken DT40 Tdp1-/-;hTDP1 cells + 20 nM CPT, ATP luminescence, 48 h. AID 686979, 2013. 420,000 compounds, 12% hits. Potency, µM (highest dose often 46.2 µM), inactives show top-dose activity change, negative = growth inhibition, most hits filed as inhibitors; further: potency means the concentration at half of the fitted maximal effect; nearly all actives have a fitted effect of over 55% in size
#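 Cell growth measured by CellTiter-Glo luminescence after a minimum 48 h, 37 C compound exposure with 20 nM CPT in Tdp1-knockout DT40 cells stably expressing hTDP1, seeded 400/well; qHTS titration format.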
# Giardia killer – Small Molecules that selectively kill Giardia lamblia: qHTS; 340,000 compounds, 0.15% hits; Giardia lamblia trophozoite viability; activity change, % at 7.66 µM, hits read low; AID 540267, 2011; in the data active means activity change below about -80%; inconclusive means between about -30% and that limit;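 further: parasites exposed to compound for two days anaerobically before the ATP read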
#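 Luminescent ATP signal served as the viability read-out, measured 15-30 min after adding ATP detection reagent to trophozoites that had been incubated with compounds for 48 hrs at 37 deg C anaerobically at 100 cells/well.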
# IL-1B inflam inh – qHTS for Inhibitors of Inflammasome Signaling: IL-1-beta AlphaLISA Primary Screen; activity change, % at 57.5 µM; AID 743279, 2014; THP-1 LPS/ATP IL-1B secretion, AlphaLISA, 16 h; stronger effect = lower value; 360,000 compounds, 4.7% hits; in the data active means activity change below about -50%; inconclusive means mostly about -30% to -49%
#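 THP-1 cells pretreated 1 hr with compounds (up to 57.5 uM final), then stimulated with LPS (250 ng/mL final) plus ATP (1.25 mM final); secreted IL-1B measured by AlphaLISA after 16 hr, decreased signal indicating inhibition.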
# Starred values were filed as active, the others as inactive; ? = inconclusive; · = no result shown; [ ] = dose if it differs, or a comment. Unless noted, the call rests on the fitted dose curve; in most records, active means well fitted curve in the direction sought with a large enough effect; inconclusive means small, poorly fitted or top-dose-only effect, or another doubt; inactive means no such curve, though single readings can be large; an effect the other way counts as inactive or inconclusive. On the % scale 0 is the no-effect control and ±100 the full control effect.
SMILES,TDP1 cell noCPT,TDP1 block,ELG1 repair inh,DT40 TDP1 CPT,Giardia killer,IL-1B inflam inh
COc1ccc(CNC(=O)CCC(=O)N2CC3CCCN3c3ccccc32)c(OC)c1 (configuration not stated),20.6µM*,12.3%,·,18.4µM*,·,·
CCC(C)[C@H]1COCCS(=O)(=O)N1Cc1ccc(Br)cc1 (some centres not stated),16.4µM*,·,-11.0%,17.8µM*,12.4,-3.1
CC(=O)Nc1ccc(S(=O)(=O)Oc2ccc(N3C(=O)C4CCCCC4C3=O)cc2)cc1 (configuration not stated),18.4µM*,5.9%,5.3%,16.4µM*,0.2,25.5
Cc1ccc(S(=O)(=O)N2C[C@@H]3[C@H]4CC[C@H](C4)[C@@H]3[C@@H](C)[C@@H]2c2cn(Cc3ccccc3)c3ncccc23)cc1,20.6µM*,0.1%[56.1 µM],?,23.1µM*,-29.8,-17.8
O=C(O)COc1ccccc1/C=N/NC(=O)CSc1nnc(SCc2ccc(Cl)cc2)s1,-13.9%,3.9%,3.4%,-22.8%,-13.3,13.4
O=c1oc2ccccc2c(N2CCCC2)c1[N+](=O)[O-],-29.6%,6.3%,22.7%,-18.1%,-2.4,-4.2
CC(=O)N(C1=C(N)C(=O)c2ccccc2C1=O)c1ccccc1,13µM*,·,18.3µM*,23.1µM*,?,51.7
O=C(c1ccc([N+](=O)[O-])cc1[N+](=O)[O-])n1cnc2ccccc21,?,5.1%,?,?,-3.1,35.7
COc1cc(NC(=O)COc2cc(O)c3c(c2)OC(C)(C)CC3=O)cc(OC)c1OC,0.259µM*,·,10.3µM*,0.461µM*,13.6,-3.2
O=C(COC(=O)Cc1cccs1)NCc1ccc(F)cc1,10.0%,0.2%,24.0%,14.0%,-5.5,8.9
NS(=O)(=O)c1ccc(NC(=O)CN2CCN(c3ccc(F)cc3)CC2)cc1,-22.3%,-1.2%,·,-16.5%,·,·
Cc1nnc2c(N3CCN(c4ccccc4)CC3)nc3ccc(C(=O)c4ccccc4)cc3n12,-10.8%,0.0%[12.3 µM],·,7.3%,·,·
C[C@@H](Cc1ccccc1)Nc1ncnc2c1ncn2[C@@H]1O[C@H](CO)[C@@H](O)[C@H]1O,-28.9%,1.2%,·,4.1%,·,·
CCOC(=O)c1c(C2COc3ccccc3O2)csc1NC(=O)c1ccco1 (configuration not stated),11.2µM*,6.8%,?,14.1µM*,14.8,-54.1*
COc1ccc(N(Cc2cc3ccccc3[nH]c2=O)S(=O)(=O)c2ccc(OC)cc2)cc1,?,1.7%,?,?,-20.1,?
CCOc1cc(/C=C/c2cccc[n+]2C)ccc1OCC(=O)Nc1ccc(C)cc1,16.4µM*,·,-1.4%,20.6µM*,-6.6,-70.5*
Cc1ccc2c(/C=C/c3ccc(N(C)C)cc3)ccnc2c1C,?,·,·,12.6µM*,·,·
COc1ccc2[nH]cc(CCNc3ccnc(-c4ccccc4Cl)n3)c2c1,11.6µM*,·,·,?,·,·
CCOc1cc(/C=C(\C#N)C(=O)Nc2ccccc2[N+](=O)[O-])ccc1OCc1cccc2ccccc12,·,3.6%,-5.0%,·,·,·
CC(C)c1c(C(=O)N2CCCCC2c2cccnc2)cnn1-c1nccc(-c2cccs2)n1 (configuration not stated),?,·,·,-11.2%[9.04 µM],·,·
COc1ccc(Cn2c(CCC(=O)Nc3ccccc3)nc3cccnc32)cc1,-22.1%,0.0%,-23.0%,3.3%,-5.3,-1.9
Cc1ccc(C)c(N2CCN(C(=O)CCn3c(=O)[nH]c4ccccc4c3=O)CC2)c1,11.6µM*,6.4%,·,16.4µM*,·,·

# Bioassay records from PubChem.
